# CHX counter: counter-screen for Shiga toxin inhibitors: cycloheximide protein synthesis inhibition | max response, % | cell reporter, cycloheximide protein synthesis inhibition counterscreen | hit rate 12% among 300,000; in the data active means max response mostly above about 13%, no sharp cut-off; inactive means mostly below about 14%; further: read at 38.3 µM for the half of the compounds with a filed dose; 0% is about no effect
# RE007 growth inh: less growth of the S. pombe RE007 Vpr strain; hit rate 0.21% among 360,000; Potency, µM (series often up to 92.2 µM), without a hit: top-dose activity change, negative = less growth, usual class: inhibitors; S. pombe RE007 Vpr strain, BacTiter-Glo ATP luminescence, 24 h; active means well fitted falling curve with a large enough effect; inconclusive means small, poorly fitted or top-dose-only effect; inactive means no such curve, though single readings can be large or run the other way; further: potency means the concentration at half of the fitted maximal effect; on the % scale 0 is the no-effect control and ±100 the full control effect; nearly all actives have a fitted effect of over 50% in size
#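 Fission yeast RE007 carrying one integrated HIV-1 vpr copy, seeded at OD 0.01 in PMG+AL medium with 23 nL pinned compound. Grown 24 h at 30 degrees; viability read by BacTiter-Glo luminescence after 5 min.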
# Giardia FBPA inh: Giardia lamblia aldolase inhibition | A8B2U2 | purified Giardia FBPA | AID 2451 | hit rate 0.71% among 290,000 | Potency, µM (series often up to 59.6 µM), for the others: at the top dose activity, negative = inhibition, hits mostly inhibitors; further: potency means the concentration at half of the fitted maximal effect; on the % scale 0 is the no-effect control and ±100 the full control effect; nearly all actives have a fitted effect of over 55% in size
# Target sequence (A8B2U2 whole entry, looked up): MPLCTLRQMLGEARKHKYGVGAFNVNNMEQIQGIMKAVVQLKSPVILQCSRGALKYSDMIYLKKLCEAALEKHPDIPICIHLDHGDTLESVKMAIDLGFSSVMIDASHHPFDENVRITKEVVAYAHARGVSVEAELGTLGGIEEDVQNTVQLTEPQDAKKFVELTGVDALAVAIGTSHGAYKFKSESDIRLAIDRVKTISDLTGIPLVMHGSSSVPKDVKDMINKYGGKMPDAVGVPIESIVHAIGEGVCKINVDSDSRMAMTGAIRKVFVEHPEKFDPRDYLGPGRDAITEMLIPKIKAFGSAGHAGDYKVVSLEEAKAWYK
#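 Giardia FBPA (40 nM reagent) was preincubated 10 min at RT with compound (up to 57.5 uM final), then substrate plus GAPDH/TPI/NAD/arsenate coupling system with diaphorase/resazurin was added; resorufin fluorescence (525/598 nm) was read after 20 min.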
# LmPK inh: blocks Leishmania mexicana pyruvate kinase activity; Q27686; AID 1721; purified LmPK, Kinase-Glo ATP luminescence, 1 h; hit rate 0.37% among 290,000; Potency, µM (series often up to 57.5 µM), for inactives: at the highest dose activity change, negative = inhibition, actives largely listed as inhibitors; further: potency means the concentration at half of the fitted maximal effect; on the % scale 0 is the no-effect control and ±100 the full control effect
#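 0.1 nM LmPK, 0.5 mM PEP, 0.1 mM ADP; 50 mM imidazole pH 7.2, 7 mM MgCl2, 50 mM KCl; 1 h RT. Kinase-Glo luminescence readout, normalized to no-enzyme (full inhibition) and uninhibited wells.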
# TbPYK inhibitor: inhibitors of Trypanosoma brucei pyruvate kinase | Potency, µM (top dose mostly 76.8 µM), inactives show at the top dose activity, negative = inhibition, usual class: inhibitors | AID 624173 | hit rate 0.12% among 410,000 | Q57TT1 | TbPYK enzyme, Kinase-Glo Plus ATP luminescence, 45 min; further: potency means the concentration at half of the fitted maximal effect; on the % scale 0 is the no-effect control and ±100 the full control effect; nearly all actives have a fitted effect of over 50% in size
#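 T. brucei PYK with substrate was exposed to pin-transferred compounds across a concentration series, then started with 130 uM ADP (final). After 45 min at room temperature, Kinase-Glo Plus luminescence was read, normalized and curve-fitted.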
# Shiga inhibitor: inhibitors of Shiga toxin in Vero cells | inhibition, % at 38.7 µM | hit rate 9.2% among 290,000 | AID 2315 | Vero cells, Shiga toxin protein synthesis inhibition reporter; in the data active means inhibition mostly above about 28%, no sharp cut-off; inactive means mostly below about 43%; further: 0% is about no effect
# Numbers without * were called inactive; ? = inconclusive; . = no result shown; [ ] = dose if it differs, or a comment. The sample as a whole holds a higher share of hits than the screen did. Unless noted, the call rests on the fitted dose curve; in most records, active means well fitted curve in the direction sought with a large enough effect; inconclusive means small, poorly fitted or top-dose-only effect, or another doubt; inactive means no such curve, though single readings can be large; an effect the other way counts as inactive or inconclusive.
SMILES,CHX counter,RE007 growth inh,Giardia FBPA inh,LmPK inh,TbPYK inhibitor,Shiga inhibitor
COc1ccc(OCC(=O)Nc2ccc3c(c2)N(C)C(=O)c2ccccc2S3)cc1,.,.,.,.,0%,.
O=C(Nc1cc2c(cc1C(=O)O)OCCCO2)c1ccc(C(F)(F)F)cc1,44*,-9%,.,-3%,0%,76*
CC(CC(=O)O)CC(=O)Nc1cccc([N+](=O)[O-])c1 (stereo unspecified),-2,-7%,-1%,7%,2%,-9
N/C(=N\OC(=O)c1ccc(Br)cc1)c1ccncc1,45*,-3%,5%,-25%,-10%,52*
CCCSc1nc2cc(C)c(C)cc2n1CC(O)CO (stereo unspecified),21*,-2%,-4%,-1%,0%,78*
O=C(CNC(=S)NC(=O)c1ccco1)c1ccccc1,37*,-12%,-5%,3%,3%,75*
CC1CCC2C(=O)N3C(CCC(C)[C@@H]3c3cccc(N4CCOCC4)c3)C(=O)N2C1c1cccc(Br)c1 (stereo partly specified),.,.,1%[12.9 µM],.,.,.
CCCCN1CC(O)=C(c2nc3ccccc3s2)C1=N,25*,?,0%,4%,3%,44
O=S(=O)(NCC1CCCO1)c1ccc(-c2ccc(Cl)cc2)cc1 (stereo unspecified),17*,-1%,0%,3%,-4%,20
CN1/C(=C\C(=O)COc2ccc3c(c2)OCO3)C(C)(C)c2ccccc21,11*,-17%,-13%,3%,-2%,11
CNC(=O)c1sc(-c2ccccn2)nc1C,4,13%,0%,-7%,2%,10
O=C(NC(=S)NCc1ccco1)c1ccccc1,-2,-8%,0%,8%,-4%,-4
CCOC(=O)C1=C(N)Oc2ccc(Br)cc2C1C(C#N)C(=O)OCC (stereo unspecified),-3,.,-18%,.,.,-4
O=C(Cc1ccccc1)Nc1sc2c(c1C(=O)Nc1cccc(Cl)c1)CCCC2,16,.,.,.,.,20
COCc1nc(-c2ccc(-c3ccccc3)nc2OC)no1,64*,-25%,4%,-1%,2%,156*
O=C(Cn1c(=O)oc2ccccc21)Nc1ccc2c(c1)OCCO2,18*,32%,-6%,-2%,-1%,13
c1cncc(-c2nc(NCC3CCCO3)c3ccccc3n2)c1 (stereo unspecified),-5,-9%,14%,-3%,1%,-17
CCCCc1cc(=O)oc2cc(OCC(=O)NCc3ccccn3)ccc12,4,11%,10%,1%,3%,-6
O=C(CN1CCN(Cc2ccccc2)CC1)Nc1ccccc1,1,1%,4%,1%,0%,-3
Cc1ccc(C)c(OCc2ccc(C(=O)Nc3ccc([N+](=O)[O-])cn3)o2)c1,.,-3%,.,.,0%,.
C[C@H]1C[C@]2(O[C@@H]2C)C(=O)O[C@@H]2CCN(C)C/C=C(/COC(=O)[C@]1(C)O)C2=O,.,.,2%,.,.,.
Cc1ccc(/C=C2/C(=O)NC(=O)N(CC3CCCO3)C2=O)s1 (stereo unspecified),10,4%,-2%,2%,-15%,97*
Cc1ccc(S(=O)(=O)N2CCCCC2)cc1,12,25%,-9%,0%,-5%,-1
O=C(O)C1C2C=CC(O2)C1C(=O)NCc1ccc(Cl)cc1 (stereo unspecified),4,35µM*,3%,-2%,-4%,-4
NS(=O)(=O)c1ccc(NC(=O)COC(=O)C2CCCCC2)cc1,33*,14%,5%,-2%,-1%,40*
SMILES,CHX counter,RE007 growth inh,Giardia FBPA inh,LmPK inh,TbPYK inhibitor,Shiga inhibitor
CCOC(=O)C1(CCCc2ccccc2)CCN(C(=O)CCc2cnccn2)CC1,12,-11%,-2%,9%,-11%,10
CCOc1ccccc1C(=O)N/N=C/c1ccoc1,11,5%,.,-14%,-9%,-11
CC(=O)Nc1cccc(-c2cc(-c3c(Cl)cccc3Cl)no2)c1,-3,-7%,-9%,5%,2%,4
C=C(C)COc1ccc(-c2ncncc2Oc2ccc(OC)cc2)c(O)c1,28*,2%,-7%,-16%,-8%,85*
CCCCOc1ccc(C2(C)CC(=O)NC2=O)cc1 (stereo unspecified),22*,1%,4%,-1%,-10%,78
CCOC(=O)c1cc2c(=O)n3cccc(C)c3nc2n(Cc2ccco2)c1=NC(=O)c1cccnc1,6,-5%,?,4%,-8%,33*
Clc1ccc(-c2cn3c(n2)SCC3)cc1,38*,-22%,0%,8%,2%,162*
O=C1CC(N2CCN(c3ccccc3Cl)CC2)C(=O)N1c1cccc(F)c1 (stereo unspecified),-3,35µM*,3%,0%,2%,-3
CCOc1c(Br)cc(CNc2ccc3c(c2)OCCO3)cc1OC,49*,-20%,?,11%,-10%,97*
CCCc1cc(C(=O)Nc2cccc(-c3nn[nH]n3)c2)sc1C,.,-7%,.,.,-15%,.
COc1ccc(C(=O)Nc2ccc3c(c2)OCCO3)cc1S(=O)(=O)N1CCOCC1,.,-22%,.,.,-1%,.
C(#CC1CCCC1)c1ccc2c(c1)COc1c3ccccc3nn1-2,14*,4%,6%,-4%,-19%,91*
COc1ccccc1-c1noc(-c2cccs2)n1,44*,-4%,8%,?,2%,111*
CC(C)Cc1cc(C(=O)Nc2ccc(Br)cc2)no1,36*,-9%,3%,-5%,8%,69
CC(=O)N[C@@H](Cc1c[nH]c2ccccc12)C(=O)OCC(=O)Nc1ccc2c(c1)OCO2,.,6%,.,.,5%,.
COc1cccc(C(C#N)NCCCNC(C#N)c2cccc(OC)c2OC)c1OC (stereo unspecified),.,12%,.,.,3%,.
O=C(Nc1ccccc1F)c1ccc(C(=O)c2ccccc2)cc1,29*,0%,.,4%,-1%,75*
O=C(Nc1ccc(N2CCOCC2)cc1)c1ccc(Cl)nc1,-1,3%,0%,-11%,-9%,-13
Cc1ccccc1Cn1cc(NC(=O)c2cc(-c3ccc(Cl)cc3)on2)cn1,.,.,.,.,0%,.
COc1cccc(Nc2nc(N)nc(-c3oc4ccccc4c3C)n2)c1,42*,-19%,0%,3%,-3%,79*
Cc1ccc(C(=O)O)cc1NC(=S)NC(=O)c1ccc(-c2ccc(Cl)cc2)o1,-3,7%,-14%,9%,4%,-1

# Bioassay records as filed in PubChem BioAssay.
